Laboratory results published in the supplement of paper PMC10849652.
About 7,900 targets were measured; listed, in parts, are those with a hit and a random draw of the rest. About 0.6% of all pairs of compound and target were hits.

Each target was assayed with CC1=CC=C(C=C1)SC2=C3C=C(SC3=CN=C2)C(=O)N (assay: log2 fold change, soluble protein after heating vs DMSO (PISA); higher = thermal stabilisation; K562 cells, 10 uM, 30 min; active = over 0.2 and 3.5 SD of the protein, either way, in both replicates (recomputed)).
Method in brief: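 Soluble protein was quantified by TMTpro 16plex LC-MS/MS after channel sums were equalised. It was obtained as the supernatant after 21,000xg for 90 min from pooled aliquots of K562 cells (2×10^6 cells/mL, 10 μM compound, 30 min) heated for 3 min across 48°C-58°C and extracted in PBS with 0.5% NP-40 at 4°C. Thermal stability values are relative to control samples and come from duplicates. They are given as log2 fold changes.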

Chain of UniProt Q0VG06 (Q0VG06 whole entry, looked up): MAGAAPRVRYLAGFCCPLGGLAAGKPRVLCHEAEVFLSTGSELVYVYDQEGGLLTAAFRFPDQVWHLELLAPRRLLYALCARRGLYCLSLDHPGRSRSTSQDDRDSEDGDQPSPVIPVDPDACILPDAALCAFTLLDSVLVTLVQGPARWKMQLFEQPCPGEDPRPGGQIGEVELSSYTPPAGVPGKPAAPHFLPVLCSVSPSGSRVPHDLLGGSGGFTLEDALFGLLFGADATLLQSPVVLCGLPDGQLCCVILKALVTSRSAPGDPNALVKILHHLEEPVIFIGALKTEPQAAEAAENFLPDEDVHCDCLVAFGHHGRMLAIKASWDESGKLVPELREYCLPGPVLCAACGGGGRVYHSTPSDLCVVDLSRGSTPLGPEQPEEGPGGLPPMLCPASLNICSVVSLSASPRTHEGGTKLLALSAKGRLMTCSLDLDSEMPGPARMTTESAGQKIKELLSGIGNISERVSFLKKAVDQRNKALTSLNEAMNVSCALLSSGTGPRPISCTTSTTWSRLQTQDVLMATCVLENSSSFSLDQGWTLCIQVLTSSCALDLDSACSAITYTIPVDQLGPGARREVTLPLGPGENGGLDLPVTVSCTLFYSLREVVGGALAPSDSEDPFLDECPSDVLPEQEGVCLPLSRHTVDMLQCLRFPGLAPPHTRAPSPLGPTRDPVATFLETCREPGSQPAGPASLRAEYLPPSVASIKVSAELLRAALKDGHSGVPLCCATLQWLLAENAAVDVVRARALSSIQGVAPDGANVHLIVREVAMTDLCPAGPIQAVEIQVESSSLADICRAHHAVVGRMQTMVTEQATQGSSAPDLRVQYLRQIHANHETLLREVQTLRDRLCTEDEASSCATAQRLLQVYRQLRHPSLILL
Chain of UniProt P29692 (P29692 whole entry, looked up): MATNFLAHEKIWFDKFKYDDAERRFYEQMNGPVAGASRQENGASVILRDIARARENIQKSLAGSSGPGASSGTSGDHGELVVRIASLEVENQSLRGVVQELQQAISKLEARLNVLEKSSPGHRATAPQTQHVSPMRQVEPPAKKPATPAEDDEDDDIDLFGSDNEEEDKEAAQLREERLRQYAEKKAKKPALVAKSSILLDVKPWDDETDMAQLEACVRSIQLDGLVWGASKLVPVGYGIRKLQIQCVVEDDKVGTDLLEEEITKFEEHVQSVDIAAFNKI
Chain of UniProt Q14203 (Q14203 whole entry, looked up): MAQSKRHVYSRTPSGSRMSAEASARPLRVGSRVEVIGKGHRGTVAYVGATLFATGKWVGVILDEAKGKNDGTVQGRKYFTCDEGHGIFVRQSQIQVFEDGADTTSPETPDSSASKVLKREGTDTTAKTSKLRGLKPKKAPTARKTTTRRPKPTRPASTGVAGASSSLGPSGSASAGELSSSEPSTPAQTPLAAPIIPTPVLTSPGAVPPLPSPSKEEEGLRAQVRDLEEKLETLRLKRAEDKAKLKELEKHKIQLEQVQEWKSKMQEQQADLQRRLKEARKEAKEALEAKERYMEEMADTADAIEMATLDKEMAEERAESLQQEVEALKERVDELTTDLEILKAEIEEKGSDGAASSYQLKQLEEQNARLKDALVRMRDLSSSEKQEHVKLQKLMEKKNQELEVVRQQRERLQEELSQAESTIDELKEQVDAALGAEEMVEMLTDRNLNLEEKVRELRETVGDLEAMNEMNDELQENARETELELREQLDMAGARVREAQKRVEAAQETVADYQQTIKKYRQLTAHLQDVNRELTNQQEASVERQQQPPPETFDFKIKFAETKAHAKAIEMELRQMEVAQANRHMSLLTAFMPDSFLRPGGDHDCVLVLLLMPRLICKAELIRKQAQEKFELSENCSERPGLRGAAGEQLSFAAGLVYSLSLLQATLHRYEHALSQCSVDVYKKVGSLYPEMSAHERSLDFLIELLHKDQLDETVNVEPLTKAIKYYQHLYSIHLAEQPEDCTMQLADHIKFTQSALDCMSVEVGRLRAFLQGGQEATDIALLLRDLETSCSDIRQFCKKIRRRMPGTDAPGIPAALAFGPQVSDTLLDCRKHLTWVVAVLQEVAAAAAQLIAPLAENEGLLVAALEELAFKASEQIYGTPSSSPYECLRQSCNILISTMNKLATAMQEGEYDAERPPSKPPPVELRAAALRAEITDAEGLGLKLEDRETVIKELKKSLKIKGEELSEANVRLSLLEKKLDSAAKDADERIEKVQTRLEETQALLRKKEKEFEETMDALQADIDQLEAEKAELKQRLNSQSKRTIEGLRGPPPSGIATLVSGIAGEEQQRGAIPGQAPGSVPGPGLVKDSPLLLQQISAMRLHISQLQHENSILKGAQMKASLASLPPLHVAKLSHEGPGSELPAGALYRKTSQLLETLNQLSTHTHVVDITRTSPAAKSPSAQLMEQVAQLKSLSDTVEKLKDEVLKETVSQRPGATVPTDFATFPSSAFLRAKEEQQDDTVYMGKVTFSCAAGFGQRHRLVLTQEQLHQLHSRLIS
Chain of UniProt Q8N5C7 (Q8N5C7 whole entry, looked up): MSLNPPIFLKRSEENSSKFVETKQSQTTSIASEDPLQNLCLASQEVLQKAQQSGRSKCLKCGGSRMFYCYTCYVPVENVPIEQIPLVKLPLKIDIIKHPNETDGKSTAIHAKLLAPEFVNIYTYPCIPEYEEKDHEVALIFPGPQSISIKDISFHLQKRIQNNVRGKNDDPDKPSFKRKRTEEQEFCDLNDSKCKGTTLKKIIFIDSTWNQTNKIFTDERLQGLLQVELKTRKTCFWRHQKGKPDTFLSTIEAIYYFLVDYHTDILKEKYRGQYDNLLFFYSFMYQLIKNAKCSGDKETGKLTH
Chain of UniProt Q6P3W2 (Q6P3W2 whole entry, looked up): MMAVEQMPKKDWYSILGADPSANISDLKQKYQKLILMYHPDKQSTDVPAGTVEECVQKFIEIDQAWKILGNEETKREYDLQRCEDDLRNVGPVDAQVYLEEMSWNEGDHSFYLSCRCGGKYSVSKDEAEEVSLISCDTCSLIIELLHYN
Chain of UniProt Q9UJU6 (Q9UJU6 whole entry, looked up): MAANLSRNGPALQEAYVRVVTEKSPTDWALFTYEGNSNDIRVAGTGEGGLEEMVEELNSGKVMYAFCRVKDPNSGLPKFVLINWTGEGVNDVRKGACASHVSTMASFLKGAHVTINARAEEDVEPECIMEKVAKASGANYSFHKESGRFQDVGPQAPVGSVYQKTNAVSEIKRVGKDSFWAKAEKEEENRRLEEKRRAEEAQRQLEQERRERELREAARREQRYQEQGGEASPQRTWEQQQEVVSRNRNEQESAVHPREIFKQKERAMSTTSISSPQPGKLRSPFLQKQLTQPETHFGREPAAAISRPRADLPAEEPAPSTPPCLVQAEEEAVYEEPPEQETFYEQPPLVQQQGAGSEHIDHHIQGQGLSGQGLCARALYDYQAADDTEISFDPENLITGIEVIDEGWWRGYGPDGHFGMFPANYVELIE
Chain of UniProt P24534 (P24534 whole entry, looked up): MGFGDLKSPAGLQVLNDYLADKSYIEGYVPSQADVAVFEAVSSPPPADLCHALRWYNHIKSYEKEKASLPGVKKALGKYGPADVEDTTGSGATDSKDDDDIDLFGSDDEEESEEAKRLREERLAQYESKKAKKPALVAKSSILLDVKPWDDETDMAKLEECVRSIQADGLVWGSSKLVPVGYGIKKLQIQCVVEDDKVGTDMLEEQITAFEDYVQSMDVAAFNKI
Chain of UniProt Q9NRY5 (Q9NRY5 whole entry, looked up): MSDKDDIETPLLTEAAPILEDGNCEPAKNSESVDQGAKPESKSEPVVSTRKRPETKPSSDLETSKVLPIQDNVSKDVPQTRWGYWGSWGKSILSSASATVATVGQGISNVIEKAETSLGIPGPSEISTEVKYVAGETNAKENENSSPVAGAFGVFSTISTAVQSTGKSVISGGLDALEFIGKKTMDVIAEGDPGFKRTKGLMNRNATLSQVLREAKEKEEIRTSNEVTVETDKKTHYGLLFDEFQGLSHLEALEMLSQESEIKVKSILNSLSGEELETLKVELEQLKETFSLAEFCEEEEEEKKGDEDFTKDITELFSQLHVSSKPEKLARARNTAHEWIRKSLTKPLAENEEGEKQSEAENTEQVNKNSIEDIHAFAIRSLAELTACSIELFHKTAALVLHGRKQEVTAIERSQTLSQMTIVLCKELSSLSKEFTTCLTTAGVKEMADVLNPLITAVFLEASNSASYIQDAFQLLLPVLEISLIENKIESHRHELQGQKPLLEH
Chain of UniProt Q6IAN0 (Q6IAN0 whole entry, looked up): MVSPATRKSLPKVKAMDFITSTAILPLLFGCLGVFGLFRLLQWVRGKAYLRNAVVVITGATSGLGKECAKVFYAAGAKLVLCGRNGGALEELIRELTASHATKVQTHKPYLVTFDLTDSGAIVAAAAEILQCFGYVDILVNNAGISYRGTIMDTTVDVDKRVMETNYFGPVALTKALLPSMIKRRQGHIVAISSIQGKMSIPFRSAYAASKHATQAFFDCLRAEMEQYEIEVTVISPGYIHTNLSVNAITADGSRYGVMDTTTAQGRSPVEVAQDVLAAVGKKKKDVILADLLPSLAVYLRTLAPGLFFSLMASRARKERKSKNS
Chain of UniProt Q9UK59 (Q9UK59 whole entry, looked up): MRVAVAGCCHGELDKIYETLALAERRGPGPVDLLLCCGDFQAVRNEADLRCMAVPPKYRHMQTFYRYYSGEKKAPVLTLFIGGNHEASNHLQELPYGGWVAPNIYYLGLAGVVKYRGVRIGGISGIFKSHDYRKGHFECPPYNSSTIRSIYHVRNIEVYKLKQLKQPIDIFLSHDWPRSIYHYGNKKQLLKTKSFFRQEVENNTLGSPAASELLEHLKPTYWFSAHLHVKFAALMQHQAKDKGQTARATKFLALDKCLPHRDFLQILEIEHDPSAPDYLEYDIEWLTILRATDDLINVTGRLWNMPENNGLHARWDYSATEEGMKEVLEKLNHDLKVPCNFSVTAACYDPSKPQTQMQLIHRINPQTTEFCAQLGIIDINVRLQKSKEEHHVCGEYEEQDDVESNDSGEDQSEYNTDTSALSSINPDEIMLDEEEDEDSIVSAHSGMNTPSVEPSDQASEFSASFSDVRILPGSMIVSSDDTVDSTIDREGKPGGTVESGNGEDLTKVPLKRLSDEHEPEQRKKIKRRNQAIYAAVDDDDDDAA

| Target | log2 fold change |
| --- | --- |
| ECPAS (UniProt Q5VYK3) | 0.016 (inactive) |
| FAAP100 (UniProt Q0VG06) | -0.039 (inactive) |
| DCTN1 isoform 4 (UniProt Q14203) | 0.015 (inactive) |
| DMAC1 (UniProt Q96GE9) | 0.116 (inactive) |
| DBNL isoform 3 (UniProt Q9UJU6) | 0.011 (inactive) |
| DNAJC24 (UniProt Q6P3W2) | 0.104 (inactive) |
| EIF4E2 (UniProt O60573) | 0.061 (inactive) |
| DHPS (UniProt P49366) | 0.034 (inactive) |
| DBR1 (UniProt Q9UK59) | 0.007 (inactive) |
| ELOC (UniProt Q15369) | 0.008 (inactive) |
| EXOC8 (UniProt Q8IYI6) | 0.037 (inactive) |
| EEF1D isoform 2 (UniProt P29692) | -0.012 (inactive) |
| DHRS7B (UniProt Q6IAN0) | -0.049 (inactive) |
| ERCC2 (UniProt P18074) | -0.005 (inactive) |
| EIF2S3 (UniProt P41091) | -0.006 (inactive) |
| CYP51A1 (UniProt Q16850) | -0.098 (inactive) |
| FAM114A2 (UniProt Q9NRY5) | 0.038 (inactive) |
| CUTA isoform 2 (UniProt O60888) | 0.013 (inactive) |
| EEF1B2 (UniProt P24534) | -0.007 (inactive) |
| DCTPP1 (UniProt Q9H773) | 0.009 (inactive) |
| EED, A0A5F9ZI63 | -0.012 (inactive) |
| DTWD1 (UniProt Q8N5C7) | 0.023 (inactive) |
| EEF1A1 (UniProt P68104) | 0 (inactive) |
